Test results: PubChem BioAssay (NCI)
The panel holds about 83,000 compounds, 20% with a hit somewhere; the sample as a whole holds those more often.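 Testing used 96-well plates and a 48-hour single-concentration exposure. Example: -40 means 40% of the starting cells died.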 Active and inactive are the calls of the source. How the source made its calls: active means growth percent below 10; inactive means the rest.

Tests used:
Assay in all cases: NCI-60 one-dose screen, 48 h (100 = growth as untreated, 0 = no growth, -100 = all killed)
Conditions in all cases: 10 µM unless noted
DU-145 prostate = tested on: DU-145 prostate
K-562 leukemia = tested on: K-562 leukemia
MALME-3M melanoma = tested on: MALME-3M melanoma
MDA-MB-231 breast = tested on: MDA-MB-231 breast
RXF 393 renal = tested on: RXF 393 renal
SF-268 CNS = tested on: SF-268 CNS
SF-295 CNS = tested on: SF-295 CNS
SF-539 CNS = tested on: SF-539 CNS
UACC-257 melanoma = tested on: UACC-257 melanoma
M14 melanoma = tested on: M14 melanoma

Measured: growth

CSc1nc(O)c(-c2ccccc2)c(=O)[nH]1
inactive: DU-145 prostate 107% | K-562 leukemia 98% | MALME-3M melanoma 101% | MDA-MB-231 breast 98.5% | RXF 393 renal 116% | SF-268 CNS 103% | SF-295 CNS 101% | SF-539 CNS 100% | UACC-257 melanoma 101% | M14 melanoma 101%

COc1cccc(C(Cc2ccccc2)Nc2ccccc2)c1OC (configuration not stated)
inactive: DU-145 prostate 109% | K-562 leukemia 90.4% | MALME-3M melanoma 98.9% | MDA-MB-231 breast 97.4% | RXF 393 renal 109% | SF-268 CNS 101% | SF-295 CNS 99.6% | SF-539 CNS 104% | UACC-257 melanoma 91% | M14 melanoma 97.2%

CC(=O)CCSc1ccc(OC(C)=O)cc1
inactive: DU-145 prostate 108% | K-562 leukemia 96.1% | MALME-3M melanoma 115% | MDA-MB-231 breast 91.7% | RXF 393 renal 109% | SF-268 CNS 96.4% | SF-295 CNS 105% | SF-539 CNS 97.3% | UACC-257 melanoma 88.1% | M14 melanoma 103%

Fc1ccc(-n2cc(COc3ncnc4sc5c(c34)CCCC5)nn2)cc1Cl
inactive: DU-145 prostate 105% | K-562 leukemia 95.5% | MALME-3M melanoma 92.1% | MDA-MB-231 breast 95.8% | RXF 393 renal 103% | SF-268 CNS 95.8% | SF-295 CNS 105% | SF-539 CNS 98.8% | UACC-257 melanoma 102% | M14 melanoma 94.2%

O=C(Nc1nc2ccc(S(=O)(=O)Nc3ccc(C4(C(F)(F)F)CC4)cc3)cc2[nH]1)c1cnccn1
inactive: DU-145 prostate 30.4% | K-562 leukemia 21.4% | MALME-3M melanoma 37.3% | MDA-MB-231 breast 59.2% | RXF 393 renal 28.6% | SF-268 CNS 34.3% | SF-295 CNS 33.4% | UACC-257 melanoma 48.5% | M14 melanoma 34.7%
active: SF-539 CNS 5.95%

CCCCN(CCCC)CCc1c(C)cc(C)c(CCN(CCCC)CCCC)c1O
active: MALME-3M melanoma -15.9% | UACC-257 melanoma 7.47%
inactive: DU-145 prostate 52.9% | K-562 leukemia 21.2% | MDA-MB-231 breast 48.3% | RXF 393 renal 40.1% | SF-268 CNS 49.5% | SF-295 CNS 31.3% | SF-539 CNS 67.6% | M14 melanoma 38.8%

CCOC(=O)N1CCN(CCCCl)CC1
inactive: DU-145 prostate 115% | K-562 leukemia 96.2% | MALME-3M melanoma 102% | MDA-MB-231 breast 100% | RXF 393 renal 118% | SF-268 CNS 104% | SF-295 CNS 98.8% | SF-539 CNS 97.7% | UACC-257 melanoma 96.6% | M14 melanoma 101%

Cc1ccc(Nc2cc(=S)nc(N)[nH]2)cc1C
inactive: DU-145 prostate 102% | K-562 leukemia 92.9% | MALME-3M melanoma 100% | MDA-MB-231 breast 80.6% | RXF 393 renal 107% | SF-268 CNS 100% | SF-295 CNS 98.6% | SF-539 CNS 96.4% | UACC-257 melanoma 103% | M14 melanoma 93.7%

Cc1[nH]n(-c2cccc(Cl)c2)c(=O)c1/C=C1\C=Nc2ccc(Br)cc21
inactive: DU-145 prostate 36.2% | K-562 leukemia 64% | MALME-3M melanoma 12.6% | MDA-MB-231 breast 17.4% | SF-268 CNS 51.1% | SF-295 CNS 31.3% | SF-539 CNS 42.2% | UACC-257 melanoma 75.1% | M14 melanoma 54.3%
active: RXF 393 renal -44.4%

Cc1c(C(=O)NO)sc2ncnc(Nc3ccc(NC(=S)Nc4ccccc4)cc3)c12
inactive: DU-145 prostate 107% | K-562 leukemia 103% | MALME-3M melanoma 99.5% | MDA-MB-231 breast 95% | RXF 393 renal 104% | SF-268 CNS 98.2% | SF-295 CNS 98.3% | SF-539 CNS 100% | UACC-257 melanoma 99.4% | M14 melanoma 104%

COc1ccc(CC(C)=C(c2ccc(OCCN(C)C)cc2)c2ccc(OCCN(C)C)cc2)cc1
active: K-562 leukemia -28.1% | M14 melanoma -39.7%
inactive: DU-145 prostate 83.1% | MALME-3M melanoma 96% | MDA-MB-231 breast 39% | RXF 393 renal 74.2% | SF-268 CNS 82.7% | SF-295 CNS 67.3% | SF-539 CNS 81.7% | UACC-257 melanoma 92.7%

O=C(Nc1ccc2cc3ccc(NC(=O)N4CCCCCC4)cc3nc2c1)N1CCCCCC1
active: DU-145 prostate -25.7% | K-562 leukemia -11.1% | MALME-3M melanoma -85.3% | MDA-MB-231 breast -69.1% | RXF 393 renal -76.3% | SF-268 CNS -41.3% | SF-295 CNS -79.4% | SF-539 CNS -71.1% | UACC-257 melanoma -75.7% | M14 melanoma -66.2%

O=C(NNc1nc(Cl)nc(N2CCN(C(c3ccccc3)c3ccccc3)CC2)n1)c1ccccc1
inactive: DU-145 prostate 46.6% | SF-268 CNS 63.1% | SF-295 CNS 92.3% | M14 melanoma 10.5%
active: K-562 leukemia -38.8% | MALME-3M melanoma -14.4% | MDA-MB-231 breast -54.3% | RXF 393 renal -47.1% | SF-539 CNS -33% | UACC-257 melanoma -1.56%

Cc1ccc(S(=O)(=O)Nc2ccc(Cl)cc2)cc1
inactive: DU-145 prostate 118% | K-562 leukemia 97.6% | MALME-3M melanoma 100% | MDA-MB-231 breast 86.6% | RXF 393 renal 103% | SF-268 CNS 107% | SF-295 CNS 91.2% | SF-539 CNS 104% | UACC-257 melanoma 105% | M14 melanoma 103%

COc1ccc(C(=O)c2cc(C)c(OC)c(C)c2)c(OC)c1O
inactive: MALME-3M melanoma 54.8% | MDA-MB-231 breast 16.8% | RXF 393 renal 35.4% | SF-268 CNS 31.5% | SF-295 CNS 25.2% | UACC-257 melanoma 50.6%
active: DU-145 prostate -5.78% | K-562 leukemia 8.52% | SF-539 CNS -10.8% | M14 melanoma -1.65%

CC(=O)c1c(-c2ccc(OC(F)(F)F)cc2)nc2ccccn12
inactive: DU-145 prostate 101% | K-562 leukemia 113% | MALME-3M melanoma 88.9% | MDA-MB-231 breast 94% | RXF 393 renal 108% | SF-268 CNS 94.3% | SF-295 CNS 90.2% | SF-539 CNS 92.3% | UACC-257 melanoma 81.8% | M14 melanoma 89.8%

CCCCCCN(C)Cc1ccc(OCCOc2ccc(CN(C)CCCCCC)cc2)cc1
active: K-562 leukemia -20.7% | MALME-3M melanoma -80.6% | MDA-MB-231 breast 4.17% | RXF 393 renal -29.2% | SF-295 CNS -51.9% | UACC-257 melanoma -52.5% | M14 melanoma -96.9%
inactive: DU-145 prostate 50.1% | SF-268 CNS 45.5% | SF-539 CNS 13.5%

C=C(C)[C@@H]1CC[C@]2(C(=O)O)CC[C@]3(C)[C@H](CC[C@@H]4[C@@]5(C)C[C@@H](CC#Cc6ccc(Br)cc6)C(=O)C(C)(C)[C@@H]5CC[C@]43C)[C@@H]12
inactive: DU-145 prostate 40% | K-562 leukemia 42.8% | RXF 393 renal 52.6% | SF-268 CNS 72.1% | SF-295 CNS 58.9% | SF-539 CNS 61.1% | UACC-257 melanoma 52.7%
active: MALME-3M melanoma -19.9% | MDA-MB-231 breast 0.351% | M14 melanoma 5.57%

O=C(Nc1cccc(Cl)c1)c1cc(Cl)ccc1O
inactive: DU-145 prostate 24.1% | K-562 leukemia 15.5% | SF-268 CNS 18% | SF-539 CNS 19.4%
active: MALME-3M melanoma -17.8% | MDA-MB-231 breast 1.35% | RXF 393 renal -12.3% | SF-295 CNS -60.3% | UACC-257 melanoma -4.11% | M14 melanoma 8.3%

CC(=O)N1c2ccccc2NC2=C(C(=O)N(C)C2(C)C)C1C (configuration not stated)
inactive: DU-145 prostate 79% | K-562 leukemia 16.6% | MALME-3M melanoma 44.3% | MDA-MB-231 breast 63.3% | RXF 393 renal 27.8% | SF-268 CNS 43% | SF-295 CNS 46% | SF-539 CNS 20.1% | UACC-257 melanoma 36.4% | M14 melanoma 21.5%

CS(=O)(=O)OCCN(CCOS(C)(=O)=O)c1ccc(/C=N/Nc2ccc([N+](=O)[O-])cc2[N+](=O)[O-])cc1
inactive: DU-145 prostate 99.7% | K-562 leukemia 102% | MALME-3M melanoma 86.8% | MDA-MB-231 breast 71.6% | RXF 393 renal 102% | SF-268 CNS 94.1% | SF-295 CNS 79.2% | SF-539 CNS 80.5% | UACC-257 melanoma 96.9% | M14 melanoma 99.3%

Cc1[nH]c(C(=O)Nc2ccccc2OCc2cccc(C(=O)NCCN)c2)c(Cl)c1Cl
active: K-562 leukemia -47.5%
inactive: DU-145 prostate 100% | MALME-3M melanoma 58.4% | MDA-MB-231 breast 76.8% | RXF 393 renal 65.2% | SF-268 CNS 67.9% | SF-295 CNS 87.8% | SF-539 CNS 84.9% | UACC-257 melanoma 104% | M14 melanoma 87.8%

N#Cc1ccc(-c2ccc3c(c2)NC(=O)/C3=C\c2ccc[nH]2)cc1
inactive: DU-145 prostate 106% | K-562 leukemia 105% | MALME-3M melanoma 98% | MDA-MB-231 breast 45.9% | RXF 393 renal 67.3% | SF-268 CNS 96.6% | SF-295 CNS 95.7% | SF-539 CNS 101% | UACC-257 melanoma 112% | M14 melanoma 102%

COc1ccccc1Nc1cc(O)c2c(=O)cc(-c3ccccc3)oc2c1
inactive: DU-145 prostate 45.6% | K-562 leukemia 11.6% | MALME-3M melanoma 44.1% | MDA-MB-231 breast 39.2% | SF-268 CNS 44.9% | SF-295 CNS 25.9% | SF-539 CNS 28.3% | UACC-257 melanoma 54% | M14 melanoma 20.8%

COc1cc2ncnc(Nc3ccc(C(=O)/C=C/c4ccc(C(F)(F)F)cc4F)cc3)c2cc1OC
inactive: DU-145 prostate 107% | K-562 leukemia 58.4% | MALME-3M melanoma 106% | MDA-MB-231 breast 90.7% | SF-268 CNS 96.2% | SF-295 CNS 95.8% | SF-539 CNS 93.7% | UACC-257 melanoma 111% | M14 melanoma 97.9%

COc1ccc(C(=O)c2cc(C)c(OC)c(C)c2)c(OC)c1N(C(=O)C(Cl)Cl)C(=O)C(Cl)Cl
active: DU-145 prostate 1.52% | K-562 leukemia 8.2% | SF-295 CNS 7.31% | SF-539 CNS -16% | M14 melanoma -14.8%
inactive: MALME-3M melanoma 58.2% | MDA-MB-231 breast 13.2% | RXF 393 renal 41.2% | SF-268 CNS 30.6% | UACC-257 melanoma 48.3%

CC1(c2ccccc2)NC(=O)N(CC(=O)Nc2cccc(I)c2)C1=O (configuration not stated)
inactive: DU-145 prostate 106% | K-562 leukemia 91.7% | MALME-3M melanoma 75.3% | MDA-MB-231 breast 75% | SF-268 CNS 89.7% | SF-295 CNS 94% | SF-539 CNS 89.9% | UACC-257 melanoma 84.9% | M14 melanoma 102%
